Test results as given in PubChem BioAssay (NCI).
This is part of a sample that, as a whole, favours compounds with a hit. Of some 79,000 tested, about 15% had one in any assay. Unmarked numbers belong to inactive results. Calls of active or inactive are those of the source. Rule as the data show it: active = growth inhibition above about 70%; inactive = the rest. Where a SMILES comes first, the peptide text is derived from it. The star is where a group is joined. Cbz = O=C(OCc1ccccc1)*; Boc = CC(C)(C)OC(=O)*; OSu = O=C1CCC(=O)N1O*; Bn = c1ccc(C*)cc1

Experiments:
[1] = NCI Yeast Anticancer Drug Screen. Data for the rad50 strain (AID 155);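 also: 0% = growth of vehicle-only cultures of the same strain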; details: S. cerevisiae rad50 strain growth inhibition; at 50.0 µM; active compounds read high
Procedure, shortened: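 Compounds were tested on a yeast strain with an engineered DNA damage repair alteration; the reported value is growth inhibition normalised to vehicle treatment.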

[2] = NCI Yeast Anticancer Drug Screen. Data for the mec2-1 strain (AID 157); details: S. cerevisiae mec2-1 strain, at 50.0 µM, active compounds read high
Procedure, shortened: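 Mutant yeast (mec2-1) grown with compound; growth inhibition relative to vehicle control reported.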

[3] = NCI Yeast Anticancer Drug Screen. Data for the sgs1 mgt1 strain (AID 161);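 also: 0% = growth of cultures given vehicle only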; details: S. cerevisiae sgs1 mgt1 strain, at 50.0 µM, active compounds read high
Procedure, shortened: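 Compounds are added to genetically altered yeast, and growth is compared with cultures given vehicle alone to give percent inhibition.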

[4] = NCI Yeast Anticancer Drug Screen. Data for the cln2 rad14 strain (AID 165);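 also: 0% = growth equal to vehicle treated cultures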; details: S. cerevisiae cln2 rad14 strain, at 50.0 µM, active compounds read high
Procedure, shortened: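 Readout is yeast growth inhibition versus vehicle-treated controls, using a strain with cln2 and rad14 alterations exposed to compound.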

[5] = NCI Yeast Anticancer Drug Screen. Data for the bub3 strain (AID 167); details: S. cerevisiae bub3 mutant strain, at 50.0 µM, active compounds read high
Procedure, shortened: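 Growth of a checkpoint-deficient yeast mutant is measured after compound exposure. Values represent inhibition relative to vehicle.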

[6] = NCI Yeast Anticancer Drug Screen. Data for the mlh1 rad18 strain (AID 175); details: S. cerevisiae mlh1 rad18 strain growth inhibition; at 50.0 µM; active compounds read high
Procedure, shortened: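 Genetically defined yeast (DNA repair-deficient) exposed to compounds; growth inhibition determined relative to vehicle.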

Row | SMILES | growth inhibition [1] | growth inhibition [2] | growth inhibition [3] | growth inhibition [4] | growth inhibition [5] | growth inhibition [6]
1 | NC(=S)N1CC=CCC1 | -8.65% | 0.9% | -3.4% | 7.95% | 3.9% | -6.8%
2 | N[C@@H](CO)[C@@H](O)c1ccc([N+](=O)[O-])cc1 | 1.5% | -7.7% | -3.9% | -38.5% | 1.5% | -4.6%
3 | CS(=O)(=O)N(CCC#N)c1ccc(C=O)cc1 | 20.4% | -24.7% | -7.4% | -8.1% | -12.2% | 7%
4 | CC(=O)OC1C(COC(=O)c2ccccc2)OC(Nc2ncc(-c3ccc(Br)cc3)s2)C(OC(=O)c2ccccc2)C1OC(=O)c1ccccc1 (stereo unspecified) | 1.05% | 15.4% | -5.9% | 31.9% | -3.55% | -39.9%
5 | O=C(CC(O)(C(F)(F)F)C(F)(F)F)c1ccc(Cl)c([N+](=O)[O-])c1 | 97.2% (active) | 99.2% (active) | 99.1% (active) | 96.6% (active) | 97.7% (active) | 98.8% (active)
6 | CC(=O)Nc1ccc(S(=O)(=O)O)c(C(F)(F)F)c1 | 17.1% | 21.1% | 12.6% | -8% | 26.5% | 11.4%
7 | c1ccc(C2=NCCN2)nc1 | 8.1% | 0.9% | -5.7% | -1.15% | 0.65% | 6.55%
8 | ClCC1=NC2C(Cl)C(Cl)C(Cl)C(Cl)C2N1 (stereo unspecified) | 87.8% (active) | 77% (active) | 94.7% (active) | 87.5% (active) | 75.9% (active) | 94% (active)
9 | O=C(O)c1ccc2ccccc2c1C(=O)O | 6.4% | -1.6% | 0.25% | -6.55% | -2.2% | -1.7%
10 | CC(C)CNC(=O)/C=C/c1ccc2c(c1)OCO2 | 13.5% | -19.1% | -1.4% | 3.4% | 6.45% | -15.1%
11 | CC(C)(C)OC(=O)NC(Cc1ccc(OCc2ccccc2)cc1)C(=O)NC(CCCCNC(=O)OCc1ccccc1)C(=O)NC(CCCCNC(=O)OCc1ccccc1)C(=O)ON1C(=O)CCC1=O (stereo unspecified) (Boc-Tyr(Bn)-Lys(Cbz)-Lys(Cbz)-OSu; configuration not given here) | -1.85% | 2.95% | 6.6% | 6.15% | 8.6% | 16.5%
12 | C=CCN1CC2CON(C(=O)C(OC)(c3ccccc3)C(F)(F)F)C2C1C(C)C (stereo unspecified) | 2.05% | -17.7% | 9.15% | 18.2% | 24.2% | -5.85%
13 | O=[N+]([O-])c1cccnc1Sc1ncccn1 | -7.25% | -12.2% | -10.2% | -23.1% | -25.6% | -6.2%
14 | CC(C)(C)C(=O)OCN1CCOCC1 | -10.6% | 10.9% | 0.65% | -47.8% | -9.15% | -10.2%
15 | CN(C)NC(=O)Nc1ccc2ccccc2c1 | -39.4% | -30.7% | -8.55% | -41% | -24.2% | -24.4%
16 | COC(=O)CCNC(C(=O)O)C(C)(C)SCCC(=O)OC (stereo unspecified) | -18.6% | -19.1% | -7.9% | 24.5% | 24.5% | -20.4%
17 | CCOC(=O)C1CCc2ccccc2C1=O (stereo unspecified) | -2.95% | -12.3% | 5.85% | -3.35% | 14.6% | -4.95%
18 | Nc1nc(N)nc(C2C=CCCC2)n1 (stereo unspecified) | -19.6% | 1.85% | -13% | -32.6% | -11.4% | -18.1%
19 | [N-]=[N+]=NC1(Cc2ccccc2)C(=O)Nc2ccccc2C1=O (stereo unspecified) | 0.8% | -10.1% | -19.4% | 4.2% | -5.65% | -16%
20 | Cc1[nH]nc(C(=O)O)c1[N+](=O)[O-] | 35.6% | 11.3% | 20.2% | -25.7% | -3.2% | 8.2%
21 | Cc1ccsc1C(=O)c1ccccc1 | -11.6% | -7% | -5.65% | -24.6% | -1.5% | 5.45%

Row | SMILES | growth inhibition [1] | growth inhibition [2] | growth inhibition [3] | growth inhibition [4] | growth inhibition [5] | growth inhibition [6]
22 | CC(=O)n1nc(Cl)c2cccnc2c1=O | 11.8% | -1.1% | 4.3% | 1.55% | -0.4% | 8.85%
23 | CSc1ncc2c(n1)-c1ccccc1OC2N1CCCCC1 (stereo unspecified) | 9.8% | 13.7% | 7.4% | -3.45% | 23.4% | 38.7%
24 | COc1ccc(C2=C(C#N)C(=C(C#N)C#N)NC(N)=C2C#N)cc1 | -11.1% | -1.25% | -21.8% | -4.75% | -19.4% | -17.4%
25 | Nc1nc2c(ncn2C2OCC(O)C(O)C2O)c(=O)[nH]1 (stereo unspecified) | 15.6% | -9.7% | -13.8% | -6.15% | 0.75% | -2.3%
26 | O=C1NC(N2CCCCC2)=N/C1=C\c1ccco1 | -11.8% | 0.2% | 8.35% | 13.7% | -5.65% | -33.8%
27 | O=C(O)CCc1nc2ccccc2c(=O)n1Cc1ccccc1 | 11.1% | 10.1% | -7.3% | -6.1% | 2.8% | 10.4%
28 | Cc1cc(N(CCC#N)CCC#N)ccc1/C(N=Nc1ccccc1)=N\NC(=O)c1ccccc1 | 22.3% | 16.6% | 11.2% | -8.5% | -16.1% | 31.8%
29 | O=S(=O)(O)C(O)C(c1ccccc1)c1ccccc1 (stereo unspecified) | -16.1% | -15.8% | -15.6% | -15.8% | -7.2% | -31.9%
30 | C=NNC(=O)c1ccncc1 | -10.4% | -6.1% | 6.4% | -37.5% | 12.8% | 5.9%
31 | O=C(NCCCl)NC(Cc1ccccc1)Cc1ccccc1 | 6.65% | 10.7% | 15% | 53.7% | 2.1% | 31.4%
32 | CCOC(=O)NN(C(=O)OCC)c1c(C)cc(C)c(N(NC(=O)OCC)C(=O)OCC)c1C | 1.7% | 7.25% | 12.4% | 23.9% | 16.4% | 22.6%
33 | CCOC(=O)c1c(C)nc(C)c(C(=O)OCC)c1-c1ccnc2ccccc12 | 0.9% | -15.9% | 17.4% | -13% | -3.95% | 5.1%
34 | O=Cc1ccc(-c2ccc([N+](=O)[O-])cc2)o1 | 3.7% | 9% | -9.5% | -7.8% | -0.3% | 3.6%
35 | Cc1cc(Cc2cc(C)c(O)c(CN(C)C)c2)cc(CN(C)C)c1O | -1.8% | -7.7% | 1.35% | -19.5% | -6.1% | -7.05%
36 | CC(=O)N(c1ccccc1)c1cc(Cl)cc[n+]1[O-] | 8.5% | 3.5% | 5.45% | -3.7% | 5.3% | -2.05%
37 | COCc1cc(C(C)(C)C)cc(CNC2CCCCC2)c1O | 16% | 12.2% | 27.1% | 13.4% | 12.5% | 10.7%
38 | O=C1c2cn[nH]c2C(c2ccccc2)N1c1ccccc1 (stereo unspecified) | 44.1% | 6.8% | 22.6% | 24.3% | 27.9% | 38.9%
39 | CC1CNCC(C)N1C(=O)c1ccccc1 (stereo unspecified) | 3.85% | 5.15% | -7.7% | 3.25% | 1.5% | -39.5%
40 | CCCCCCC(C)Cl (stereo unspecified) | 18.9% | -6.05% | 15.8% | 23.7% | 5.9% | 1.05%
41 | NCCSC(O)(C(F)(F)F)C(F)(F)F | 19.6% | 8.85% | 3.05% | -15.2% | 1.2% | 23%
